# Data published in PubChem BioAssay (NCI).
# About 83,000 compounds went through this panel and 20% of them were active in at least one assay; those are over-represented in the sample as a whole.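 Single-dose data. Exposure time 48 hours. Values below 10 considered active.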 Unmarked numbers belong to inactive results. The source made the active and inactive calls.
# Columns and labels:
# Assay in all cases: NCI-60 one-dose screen, 48 h (100 = growth as untreated, 0 = no growth, -100 = all killed)
# Conditions in all cases: 10 µM unless noted
# [1] = system: DU-145 prostate
# [2] = system: K-562 leukemia
# [3] = system: MALME-3M melanoma
# [4] = system: MDA-MB-231 breast
# [5] = system: RXF 393 renal
# [6] = system: SF-268 CNS
# [7] = system: SF-295 CNS
# [8] = system: SF-539 CNS
# [9] = system: UACC-257 melanoma
# [10] = system: M14 melanoma
# [11] = system: HCT-15 colon
# [12] = system: HT29 colon
# [13] = system: SNB-75 CNS
# [14] = system: SNB-19 CNS
# [15] = system: U251 CNS
# [16] = system: PC-3 prostate
# [17] = system: SK-MEL-5 melanoma
# [18] = system: UACC-62 melanoma
# [19] = system: LOX IMVI melanoma
# [20] = system: SK-MEL-28 melanoma
SMILES,growth [1],growth [2],growth [3],growth [4] [%],growth [5],growth [6],growth [7],growth [8],growth [9],growth [10],growth [11],growth [12],growth [13],growth [14],growth [15] [%],growth [16],growth [17],growth [18],growth [19],growth [20]
N#Cc1c(N)n(C2OC(CO)C(O)C2O)c2ncnc(N)c12 (centres undefined),-9.06% (active),-28.6% (active),-25.7% (active),14.3,-77.1% (active),-18.8% (active),4.21% (active),-53.1% (active),-37.8% (active),-52% (active),-4.45% (active),2.5% (active),-37.5% (active),5.99% (active),15.2,-13.5% (active),-33.4% (active),-49.6% (active),-52.4% (active),-60.9% (active)
Nc1nonc1-c1nc2ccccc2n1Cc1ccc(F)cc1,80.7%,10.6%,46.2%,60,37.8%,66.3%,68.5%,49.9%,75.4%,28.2%,30.4%,17.3%,32.4%,63.8%,52.3,61.7%,56.8%,48.8%,49.1%,61.3%
O=C(O)/C=C(\c1nc2ccc([N+](=O)[O-])cc2[nH]1)c1cc(Cl)ccc1O,39.9%,14.7%,6.7% (active),13.1,39.1%,32.2%,21.6%,26.3%,17.8%,25.8%,21.1%,36.2%,50.4%,18.5%,16.9,14.1%,-28% (active),-3.61% (active),21%,20.8%
O=c1[nH]c2cc(Cl)c(Cl)cc2o1,113%,102%,117%,100,135%,103%,55.9%,105%,114%,105%,101%,112%,92.5%,109%,95.1,64.6%,115%,,99.4%,116%
CCOC(CN1CCN(CC(C)C(=O)c2ccccc2)CC1)c1ccccc1 (centres undefined),112%,115%,105%,95.5,99.5%,113%,92.6%,111%,93.2%,114%,100%,108%,79%,97.8%,90.5,93.6%,90.1%,105%,101%,98%
COc1ccc(Nc2ncnc3c2sc2nc(C)cc(C)c23)cc1,102%,101%,94.5%,102,104%,94.3%,112%,94.6%,93.2%,102%,96%,105%,74.4%,99.2%,103,92.7%,99.8%,100%,96.7%,105%
COc1cc(C2CC(c3ccc(Cl)cc3)=NN2C=O)ccc1OS(=O)(=O)c1ccc(C)cc1 (centres undefined),105%,82.1%,93.8%,92.5,97.2%,100%,87.4%,89.6%,85.3%,84%,89.7%,99.3%,91.5%,86.7%,91,94.4%,86.3%,78.6%,97.2%,103%
